Screens from PubChem.
Shown are actives, neighbours in structure and some others; about 13% of the full set was active somewhere.
Pf growth 48h: Primary qHTS for delayed death inhibitors of the malarial parasite plastid, 48 hour incubation; P. falciparum luciferase growth in erythrocytes, 48 h; Potency, µM (titrated, usually from 28.7 µM), for the others: at the highest dose activity change, negative = inhibition, actives largely listed as inhibitors; 310,000 compounds, 5.9% hits; AID 504832, 2011; note: potency is the fitted concentration of half-maximal effect
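Compounds are pin-transferred into medium, infected erythrocytes (2% hematocrit, 0.1% parasitemia final) are added, and plates sit one parasite generation at 37 C in 5% CO2. Detection reagent is then added and luminescence measured.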
Pf growth 96h: Primary qHTS for delayed death inhibitors of the malarial parasite plastid, 96 hour incubation; 320,000 compounds, 6.9% hits; AID 504834, 2011; P. falciparum luciferase reporter growth, 96 h; Potency, µM (titrated, usually from 28.7 µM), for inactives: at the top dose activity change, negative = inhibition, actives largely listed as inhibitors; note: potency is the fitted concentration of half-maximal effect
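Cell-based qHTS: luciferase-tagged P. falciparum in erythrocytes (2% hematocrit, 0.05% parasitemia final) incubated with compounds for 96 hours, 37 C, 5% CO2; luciferase detection reagent then added and luminescence measured.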
HCV inhibitor: qHTS Assay for Inhibitors of Hepatitis C Virus (HCV) | Huh7.5.1 HCVcc-Cre infection, luciferase reporter, 44 h | Potency, µM (top dose mostly 41.8 µM), inactives show top-dose activity change, negative = inhibition, most hits filed as inhibitors | 340,000 compounds, 3.4% hits | AID 651820, 2012; note: potency is the fitted concentration of half-maximal effect
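1,000 cells/well; 4 h culture; + compound; + HCVcc-Cre (~0.5 moi); 44 h; luciferase substrate, RT 15 min; read 15 sec.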
HCMV antiviral: qHTS Assay for inhibitors of the human cytomegalovirus (HCMV) | 410,000 compounds, 4.5% hits | activity change, negative = inhibition, % at 57.5 µM | HFF cells, HCMV-luciferase reporter, 72 h; stronger effect = lower value | AID 1259415, 2018; in the data active = activity change below about -60%; inconclusive = no clear call, values can overlap the other calls; inactive = above about -39%
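Two compound doses tested in HFFs infected with HCMV-luciferase, MOI 1 PFU/cell, 72 h at 37C. Lysate luminescence read with OneGlo; data normalized against buffer-only and 10uM Salinomycin inhibitor controls.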
Active calls of the source: *; ? = inconclusive; · = not tested or not shown; [ ] = another dose, or the depositor's remark. Unless noted, calls come from the whole dose curve; as a rule, active = well fitted inhibition curve with a large enough effect; inconclusive = small, poorly fitted or top-dose-only effect, or another doubt; inactive = no such curve, though single readings can be large or run the other way. % is set by controls: 0 for no effect and ±100 for the full control effect.

SMILES | Pf growth 48h | Pf growth 96h | HCV inhibitor | HCMV antiviral
COc1ccc(C(=O)/C=C/c2cn(CC(O)CN3CCc4ccccc43)c3ccccc23)cc1 (centres undefined) | · | · | · | 41
O=C(CCS(=O)(=O)c1ccc2c(c1)NC(=O)CO2)NCc1ccccc1 | 5% | 13µM* | 25% | 41
CCNc1nc(C)c2cc(Br)c(=O)n(CC)c2n1 | 0% | 0% | 8.9µM* | 40
Cc1ccc(C(=O)Nc2cccnc2)cc1S(=O)(=O)N1CCCC1 | ? | ? | · | 7
C=CCn1cnc2c(c1=O)c1nc3ccccc3nc1n2/N=C/c1ccccn1 | -4% | 1.9µM* | · | -28
CC(=O)c1cccc(NC(=S)N2CCN(S(=O)(=O)c3ccccc3)CC2)c1 | ? | 4.1µM* | · | -24
O=C(CSC1=Nc2ccccc2N=C(c2ccc(F)cc2)C1)NCc1ccc(Cl)cc1 | · | · | · | -25
CC(C(=O)c1c[nH]c2ccccc12)N1CCc2ccccc2C1 (centres undefined) | ? | 2.9µM* | 14% | ?
COc1ccc(N2CC(NC(=O)COc3ccccc3C)CC2=O)cc1OC (centres undefined) | · | · | · | -7
Cc1[nH]c(-c2ccccn2)nc(=S)c1Cl | ? | ? | 24% | -27
O=C(Nc1cccc(S(=O)(=O)N2CCCCC2)c1)C1=NN(c2ccccc2)C(=O)CC1 | 5.2µM* | 6.6µM* | 6% | 0
Cc1cc2cc(CNC(=S)Nc3ccc(OC(F)F)cc3)ccc2[nH]1 | -26% | -13% | ? | 8
COc1cc(/C=N/NC(=O)CC2(C)OCCCO2)ccc1OCc1ccccc1 | -17% | 5% | ? | ?
Cc1nc2c(C(=O)N3CCCCC3)cnn2c(C)c1Cc1ccccc1F | 44% | 50% | -19% | -10
CC(C)(Oc1ccc(Cl)cc1)C(=O)N1CC2ON=C(c3c(F)cccc3Cl)C2C1 (centres undefined) | · | · | · | -25
CCN(CC)CCN(C(=O)c1cc2c(ccc3ccccc32)oc1=O)c1nc2cc3c(cc2s1)OCCO3 | 94% | -15% | -23% | -98*
COc1ccc(CC2(CO)CCN(Cc3cnn(-c4ccc(F)cc4)c3)CC2)cc1 | ? | ? | 10µM* | -10
Cc1ccc(NC(=O)CCc2nc(-c3ccccc3F)no2)c(C)c1 | · | · | · | -12
COc1ccc(-c2sc3ccccc3c2/C=C/c2ccc(OC)c(OC)c2)cc1 | · | · | -1% | -20
COc1ccc2c(c1)CCc1c(C(=O)Nc3c(C)nn(Cc4ccccc4C)c3C)noc1-2 | · | · | · | -66*
CCC(=C(c1ccc(OC)cc1)c1ccc(OC)cc1)c1cn(CC(O)CN2CCN(C)CC2)c2ccccc12 (centres undefined) | 9.3µM* | · | 11µM* | -22
CCOc1ccc(CCN2C(=O)C(=O)N([C@@H](CC(C)C)CN3CCC[C@@H]3CN3C(=O)C(=O)NC[C@@H]3CC(C)C)C[C@@H]2Cc2ccccc2)cc1 | · | · | · | -14
COc1cc([N+](=O)[O-])ccc1N | 11% | 9.3µM* | 14% | 29
Cc1ccc(-n2c(=O)[nH]c3cc(C(=O)NCc4ccccc4)ccc3c2=O)cc1 | · | · | · | -3
O=C1CC(c2ccc(F)cc2)CC2=C1C=Nc1ccccc1N2 (centres undefined) | ? | 3% | -20% | -31
SMILES | Pf growth 48h | Pf growth 96h | HCV inhibitor | HCMV antiviral
Cc1onc(-c2ccccc2Cl)c1C(=O)Nc1cccc2cccnc12 | 9.3µM* | ? | 7.1µM* | -99*
O=C(CCl)Nc1cn(-c2ccccc2)nc1-c1ccccc1 | ? | ? | 2.8µM* | -96*
Cc1c(C(=O)N2CCC(C)CC2)c(S(=O)(=O)NCc2ccc(Cl)cc2)c(C)n1C | · | · | · | -36
C=CCN(CC=C)c1ncnc2[nH]ncc12 | · | · | -5% | -86*
O=S1(=O)c2ccccc2N(Cc2cccc(C(F)(F)F)c2)c2ccccc21 | · | · | · | -15
O=C(CSc1nc(Cc2ccccc2)nc2ccccc12)Nc1ccc2c(c1)OCCO2 | ? | ? | -2% | ?
Cc1cccc(CCNC(=O)c2cc(=O)[nH]c3ccc(Br)cc23)c1 | 18% | 10µM* | -11% | ·
